{"source": "PubChem BioAssay (NCI)", "note": "The panel holds about 83,000 compounds, 20% with a hit somewhere; the sample as a whole holds those more often.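 Growth was measured after 48 h exposure to one concentration of compound in 96-well plates. Values under 10 count as active.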 Active and inactive are the calls of the source."}
{"tested_on": "NCI-H23 lung", "experiment": "NCI-60 one-dose screen, 48 h (100 = growth as untreated, 0 = no growth, -100 = all killed)", "settings": "10 µM unless noted"}
{"smiles": "CCC1S/C(=N\\N=C(/C)c2ccco2)N(c2ccccc2)C1=O", "note": "(centres undefined)", "growth": "98.8% (inactive)"}
{"smiles": "C#C[C@H](O)/C=C/CCCCCCC#C[C@H](O)CC[C@@H](O)C#CCCCCCC/C=C/[C@@H](O)C#C", "growth": "51% (inactive)"}
{"smiles": "O=[N+]([O-])c1cccc2cc(S(=O)(=O)O)ccc12", "growth": "105% (inactive)"}
{"smiles": "Nc1ccc(S(=O)(=O)Nc2cc(I)cc(I)c2)cc1", "growth": "93.6% (inactive)"}
{"smiles": "O=C(Nc1ccc(-n2cc(-c3ccncc3)c(-c3ccc(O)c(Cl)c3)n2)cc1)Nc1cc(C(F)(F)F)cc(C(F)(F)F)c1", "growth": "47.5% (inactive)"}
{"smiles": "O[C@@H]1CCO[C@H](c2ccc3ccccc3c2)C1", "growth": "95.3% (inactive)"}
{"smiles": "COc1cc(Cn2cc3c(c2)-c2onc(CO)c2CC3)cc(OC)c1OC", "growth": "92.7% (inactive)"}
{"smiles": "CN(C)CCS(=O)(=O)Nc1cc(-c2ccc3ncnc(Nc4ccc(F)c(Cl)c4)c3c2)cnc1Cl", "growth": "-10.1% (active)"}
{"smiles": "CCN(CC)c1ccc(C2CC(c3cc(OC)c(OC)c(OC)c3)=NN2)cc1", "note": "(centres undefined)", "growth": "32.3% (inactive)"}
{"smiles": "CCn1cc(C(=O)O)c(=O)c2cc(F)c(N3CCN(CC(=O)Nc4ccc(C(C)=O)cc4)CC3)cc21", "growth": "93% (inactive)"}
{"smiles": "CCOc1ccc(-n2c(-c3cc(OC)c(OC)c(OC)c3)nnc2-c2ccc(OC)cc2N)cc1", "growth": "76.4% (inactive)"}
{"smiles": "COc1ccc(/C(=C/c2cc(OC)c(OC)c(OC)c2)[N+](=O)[O-])cc1", "growth": "24.1% (inactive)"}
{"smiles": "O=C(Nc1cccc([N+](=O)[O-])c1)Nc1cccc([N+](=O)[O-])c1", "growth": "28.3% (inactive)"}
{"smiles": "COc1ccc(-c2nn(-c3ccc(NC(=O)Nc4cc(C(F)(F)F)cc(C(F)(F)F)c4)cc3)cc2-c2ccncc2)cc1Cl", "growth": "8.51% (active)"}
{"smiles": "O=c1c2ccccc2sc2c(NCCCNCCO)nc3ccccc3c12", "growth": "50% (inactive)"}
{"smiles": "O=C(NNC(=O)c1ccc([N+](=O)[O-])cc1)c1ccc([N+](=O)[O-])cc1", "growth": "94.8% (inactive)"}
{"smiles": "CCN(CC)C(=O)C1CCN(C(=O)c2ccccc2)CC1", "growth": "95.1% (inactive)"}
{"smiles": "O=S(=O)(O)c1ccc(F)cc1", "growth": "96.1% (inactive)"}
{"smiles": "Cc1cc(SCc2ccc(Cl)cc2Cl)nc(SCc2ccc(Cl)cc2Cl)n1", "growth": "98.2% (inactive)"}
{"smiles": "CCOC(=O)c1noc2c1CCc1cn(Cc3cc(OC)cc(OC)c3)cc1-2", "growth": "97.6% (inactive)"}
{"smiles": "CC(C)(C)C(=O)Nc1nc2c(s1)CCc1ccn(S(=O)(=O)c3ccccc3)c1-2", "growth": "82.5% (inactive)"}
{"smiles": "CCCCCCCCCCCCCCCCNc1ccccc1", "growth": "102% (inactive)"}
{"smiles": "Cc1nc(N)nc(SCc2ccccc2)c1Br", "growth": "93.7% (inactive)"}
{"smiles": "O=S(c1ccccc1)c1ccc2nnnn2n1", "note": "(centres undefined)", "growth": "100% (inactive)"}
{"smiles": "O=C1COc2ccccc2C(=O)N1CCCCN1CCCCC1", "growth": "94% (inactive)"}
{"smiles": "O=C(COc1ccc(Cl)cc1Cl)N1N=C(c2ccc(Cl)cc2Cl)CC1(O)c1cc(F)c(Cl)cc1Cl", "note": "(centres undefined)", "growth": "98.7% (inactive)"}
{"smiles": "CC(CCC(=O)O)[C@H]1CCC2C3C(=O)C[C@@H]4CC(=O)CC[C@]4(C)C3CC(=O)[C@@]21C", "note": "(some centres undefined)", "growth": "101% (inactive)"}
{"smiles": "COc1ccc(-c2nn(-c3ccc(NC(=O)Nc4ccc(Cl)c(C(F)(F)F)c4)cc3)cc2-c2ccncc2)cc1Cl", "growth": "6.3% (active)"}
{"smiles": "O=C1COc2ccccc2C(=O)N1CCCCNc1ccccc1", "growth": "98.9% (inactive)"}
{"smiles": "O=C1CCC(c2c(O)cc(O)c3c(=O)c(O)c(-c4ccc(O)c(O)c4)oc23)N1", "note": "(centres undefined)", "growth": "94.7% (inactive)"}
{"smiles": "CCCCCCCCCCCCCCCC(=O)NS(=O)(=O)OC[C@H]1O[C@@H](n2cnc3c(N)ncnc32)[C@H](O)[C@@H]1O", "growth": "-39.5% (active)"}
{"smiles": "CN(CCNCc1ccccn1)CCNCc1ccccn1", "growth": "18.2% (inactive)"}
{"smiles": "CCN(CC)CCNCC(O)Cc1ccc(OC)cc1", "note": "(centres undefined)", "growth": "103% (inactive)"}
{"smiles": "CN1CCN(Cn2nc(-c3cc(Cl)cc(Cl)c3Cl)n(/N=C/c3ccc(Cl)cc3)c2=S)CC1", "growth": "92.5% (inactive)"}
{"smiles": "Cn1cnc([N+](=O)[O-])c1N1c2ccncc2Sc2ccncc21", "growth": "91.2% (inactive)"}
{"smiles": "O=C(O)c1cccc2oc(-c3ccccc3O)nc12", "growth": "54.4% (inactive)"}
{"smiles": "Nn1c(CN2CCN(c3cc4c(cc3F)c(=O)c(C(=O)O)cn4C3CC3)CC2)n[nH]c1=S", "growth": "95.2% (inactive)"}
{"smiles": "Cc1ccc2nc(-c3ccc(-n4on4-c4ccc(/C=C/c5ccc(-n6on6-c6ccc(-c7nc8ccc(C)cc8s7)cc6)cc5S(=O)(=O)O)c(S(=O)(=O)O)c4)cc3)sc2c1", "growth": "105% (inactive)"}
{"smiles": "CC(C)(C)NCC(O)COc1c(Br)c(Br)c(Br)c2c1OC(C)(C)C2", "note": "(centres undefined)", "growth": "-0.995% (active)"}
